Screening results as filed in PubChem BioAssay.
Sampled rows, rich in hits. Any-hit rate of the full collection: about 2.7%.
GLP-1R agonist – agonists of human GLP-1 receptor; P43220; HEK293 GLP-1R CRE-luciferase, luminescence, 4-6 h; cells express a hypersensitive GLP-1R form; Potency, µM (highest dose often 45.6 µM), for inactives: top-dose activation, usual class: activators; 380,000 compounds, 0.007% hits; AID 624172; also: % of control where 0% means no effect
Target sequence (P43220 whole entry, looked up): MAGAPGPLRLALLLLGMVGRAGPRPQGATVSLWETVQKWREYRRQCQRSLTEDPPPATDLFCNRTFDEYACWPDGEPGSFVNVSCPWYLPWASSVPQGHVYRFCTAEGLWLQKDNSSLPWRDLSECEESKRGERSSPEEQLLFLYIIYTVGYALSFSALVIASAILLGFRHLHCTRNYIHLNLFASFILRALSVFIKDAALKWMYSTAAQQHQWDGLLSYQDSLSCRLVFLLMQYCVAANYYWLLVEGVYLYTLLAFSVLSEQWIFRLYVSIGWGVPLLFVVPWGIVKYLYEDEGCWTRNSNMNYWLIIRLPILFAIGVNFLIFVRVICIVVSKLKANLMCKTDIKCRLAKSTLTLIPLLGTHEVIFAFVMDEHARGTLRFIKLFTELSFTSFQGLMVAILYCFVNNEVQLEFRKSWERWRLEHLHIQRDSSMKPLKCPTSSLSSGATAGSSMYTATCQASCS
HEK293 tox – cytotoxic in the GLP-1 receptor inverse agonist counter-screen. HEK293 cAMP-luciferase reporter cells, luminescence, 24 h. 410,000 compounds, 0.13% hits. Potency, µM (series often up to 38.3 µM), without a hit: at the highest dose activity change, negative = inhibition, usual class: inhibitors;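 also: loss of luciferase light is scored as toxicity; % is scaled to controls: 0 for no effect and ±100 for the full control effect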
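MLSMR compounds, 24 hr on cells at 37 deg C/5% CO2; luminescence after luciferase reagent (12 min RT). Inhibition counted as the undesired cytotoxic outcome.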
GLP-1R inv ag – GLP-1 receptor (human) inverse agonism; P43220; 410,000 compounds, 1.6% hits; AID 624417; Potency, µM (top dose mostly 38.3 µM), without a hit: at the top dose activity change, negative = inhibition, usual class: inhibitors; HEK293 GLP-1R CRE-luciferase, luminescence, 24 h; GLP-1R form is constitutively active; also: % is scaled to controls: 0 for no effect and ±100 for the full control effect; nearly all actives have a fitted effect of over 55% in size
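HEK293 cells stably co-expressing a cAMP-responsive luciferase reporter and constitutively active GLP-1R were seeded, incubated 12 h, then exposed to compounds for 24 h at 37 C. Luminescence was read 12 min after detection reagent; inverse agonists lower signal.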
Integrin act MD – activators of alpha7 integrin expression for muscular dystrophy | alpha7betagal myoblasts, beta-gal FDG fluorescence, 48 h | Potency, µM (series often up to 38.3 µM), without a hit: top-dose activation, usual class: activators | 350,000 compounds, 0.064% hits | AID 624291;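 also: 100% = response of the positive control SU9516; nearly all actives have a fitted effect of over 60% in size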
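alpha7betagal+/- myoblasts (passage 13, 250/well) treated 48 h at 37C with compounds at 1:260 dilution of DMSO stock. Lysed, then beta-galactosidase activity read as FDG fluorescence (ex 480/em 540) after 30 min, with pre-read for autofluorescence.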
BRCA1 expr up – BRCA1 expression activation; MCF7-BRCA1-FFLuc reporter, luminescence, 48 h; response scale: scaled: vehicle 0%, 10 µM genistein 100%; 380,000 compounds, 1.1% hits; Potency, µM (highest dose often 46.1 µM), inactives show at the top dose activation, actives largely listed as activators; also: nearly all actives have a fitted effect of over 80% in size
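Activators of BRCA1 expression were detected as increased firefly luciferase luminescence in engineered MCF7 cells after 48 h compound incubation. Signals were scaled to genistein 10 microM as full activation.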
The depositor's hits bear a star; [ ] = remark or other dose. Calls follow the shape of the dose curve; as a rule, active = well fitted curve in the direction sought with a large enough effect; inconclusive = small, poorly fitted or top-dose-only effect, or another doubt; inactive = no such curve, though single readings can be large; an effect the other way counts as inactive or inconclusive. Potency is read from the fitted curve at half-maximal effect.

What do the screens show for `Cn1c(C(=O)NC2CCCCC2)cc2c(=O)n3ccccc3nc21`?
GLP-1R agonist: 6%; HEK293 tox: 39%; GLP-1R inv ag: 19%; Integrin act MD: inconclusive; BRCA1 expr up: -2%

What do the screens show for `O=C(CSc1ccccc1)NC1CCCCCCC1`?
GLP-1R agonist: 4%; HEK293 tox: 0%; GLP-1R inv ag: inconclusive; Integrin act MD: 21%; BRCA1 expr up: 10µM*

What do the screens show for `Nc1nc(N)c2cc([N+](=O)[O-])ccc2n1`?
GLP-1R agonist: 24%; HEK293 tox: 0%; GLP-1R inv ag: 60%; Integrin act MD: -3%; BRCA1 expr up: -51%

How did CCCCCCSc1ccc([C@H]2N[C@@](CC(C)C)(C(=O)OC)[C@H]3C(=O)N(CC)C(=O)[C@@H]23)cc1 do in these assays?
GLP-1R agonist: 9%; HEK293 tox: -16%; GLP-1R inv ag: -7%; Integrin act MD: 5%; BRCA1 expr up: 8%

What do the screens show for `CC(=Nc1ccc(Br)cc1)c1sc2ccccc2c1O`?
GLP-1R agonist: 17%; HEK293 tox: 30%; GLP-1R inv ag: 3%; Integrin act MD: -17%; BRCA1 expr up: 4µM*

How did O=c1cc(-c2ccccc2)n2c(SCc3ccc([N+](=O)[O-])cc3)nnc2[nH]1 do in these assays?
HEK293 tox: 17%; GLP-1R inv ag: 4%

What do the screens show for `C#CCn1c(COc2ccccc2C)nc2ccccc21`?
HEK293 tox: 3%; GLP-1R inv ag: 42%

What do the screens show for `COc1ccc(N2CCN(C(=O)c3cc(S(=O)(=O)N4CCC(C)CC4)cn3C)CC2)cc1`?
GLP-1R agonist: 0%; HEK293 tox: 0%; GLP-1R inv ag: -26%; BRCA1 expr up: -15%

How did COc1ccc2oc(C(=O)N3CCN(C(c4ccccc4)c4ccccc4)CC3)c(C)c2c1 do in these assays?
GLP-1R agonist: 11%; HEK293 tox: 1%; GLP-1R inv ag: 5.6µM*; Integrin act MD: 7%; BRCA1 expr up: -37%

What do the screens show for `CC(=O)N1CCc2cc(Br)cc(S(=O)(=O)CCC(=O)N3CCN(c4ccccc4)CC3)c21`?
GLP-1R agonist: -1%; HEK293 tox: 12%; GLP-1R inv ag: 20%; BRCA1 expr up: 5%

What do the screens show for `CC[N+](CC)(CC)CCOC(=O)C(C1CCCC1)C1CCCC1`?
GLP-1R agonist: 0%

Results for O=C(CSc1nc2ccccc2nc1Cc1ccc(Cl)cc1)N1CCCCC1 ?
HEK293 tox: 0%; GLP-1R inv ag: 10µM*

How did CN1CCN(C(=O)c2cc(-c3ccccc3)on2)CC1 do in these assays?
GLP-1R agonist: -5%; HEK293 tox: -16%; GLP-1R inv ag: 3%; Integrin act MD: 16%; BRCA1 expr up: 7.9µM*

Results for COC(=O)c1c(-c2cccnc2)csc1NC(=O)c1ccc2c(c1)OCO2 ?
GLP-1R agonist: 0%; HEK293 tox: 10%; GLP-1R inv ag: 109%; Integrin act MD: -16%; BRCA1 expr up: 2.2µM*

How did COc1cc(OC)c(OC)cc1/C=C/c1nc2ccccc2o1 do in these assays?
BRCA1 expr up: 11%

Results for O=C(NC1CCCCC1)c1ccc(-c2ccccc2)cc1 ?
GLP-1R agonist: 14%; HEK293 tox: -3%; GLP-1R inv ag: 10%; Integrin act MD: 16%; BRCA1 expr up: 2.2µM*

Results for Cc1ccc(NC(=O)c2cc(-c3ccccc3)nn2-c2ccccc2)cc1 ?
GLP-1R agonist: -7%; HEK293 tox: 7%; GLP-1R inv ag: -7%; Integrin act MD: -1%; BRCA1 expr up: -66%

How did CCc1cccc(NC(=O)c2cn3c4c(ccc(Cl)c4c2=O)OC(C)C3)c1 (stereo not given) do in these assays?
HEK293 tox: 13%; GLP-1R inv ag: 6%

How did Cc1cc(C(=O)N2C(C)CCCC2C)no1 (stereo not given) do in these assays?
GLP-1R agonist: 1%; HEK293 tox: 2%; GLP-1R inv ag: 2%; Integrin act MD: 9%; BRCA1 expr up: -12%

What do the screens show for `O=C(Nc1nccs1)OCc1ccccc1`?
GLP-1R agonist: 15%; HEK293 tox: -15%; GLP-1R inv ag: 21%; Integrin act MD: 24%; BRCA1 expr up: 14µM*
